Measured values: PubChem BioAssay (NCATS)
Results filed as inconclusive are left out. Activity calls are given as the source filed them. Calls come from the whole dose curve; as a rule, active = well fitted curve in the direction sought with a large enough effect; inconclusive = small, poorly fitted or top-dose-only effect, or another doubt; inactive = no such curve, though single readings can be large; an effect the other way counts as inactive or inconclusive.

Key:
[1] = test system: CRL-7250; test: Cytotoxic Profiling of Annotated Libraries Using Quantitative High-Throughput Screening (AID 1296008); conditions: Five cell lines viability, CellTiter-Glo ATP luminescence, 48-72 h; max response: hits give low values; note: nearly all actives have a fitted effect of over 60% in size; for max response: % is set by controls: 0 for no effect and ±100 for the full control effect
Procedure, shortened: (§1)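 Cytotoxicity was measured as CellTiter-Glo ATP luminescence, read after 10 min at room temperature. Compound treatment of the cells lasted 48 or 72 hr at 37 degrees Celsius in a qHTS format.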

[2] = test system: HEK293; test: as above; conditions: Five cell lines viability, CellTiter-Glo ATP luminescence, 48-72 h; max response: hits give low values
Procedure, shortened: as §1

[3] = test system: HaCat; test: as above; conditions: Five cell lines viability, CellTiter-Glo ATP luminescence, 48-72 h; max response: hits give low values
Procedure, shortened: as §1

[4] = test system: KB-3-1; test: as above; conditions: Five cell lines viability, CellTiter-Glo ATP luminescence, 48-72 h; max response: hits give low values
Procedure, shortened: as §1

[5] = test system: NIH3T3; test: as above; conditions: Five cell lines viability, CellTiter-Glo ATP luminescence, 48-72 h; max response: hits give low values
Procedure, shortened: as §1

[6] = test system: NIH3T3; test: qHTS assay to identify novel small-molecules to repurpose for Merkel cell carcinoma treatment (AID 1296009); conditions: MCC and control cell lines, CellTiter-Glo viability, 72 h; at 44.8 µM (top of the series) unless noted; note: nearly all actives have a fitted effect of over 60% in size
Procedure, shortened: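 After compound transfer in DMSO, plates were kept 72 hr at 37 degree celsius. Luminescent ATP signal from CellTiter-Glo served as viability measure, normalized against DMSO and no-cell controls.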

[7] = test system: C33A; test: Primary qHTS to identify gynecologic anti-cancer compounds using libraries of approved drugs and bioactive compounds (AID 1345084); conditions: Gynecologic cancer cell panel viability, ATPlite luminescence, 48 h; series mostly up to 57.5 µM; note: % is set by controls: 0 for no effect and ±100 for the full control effect; nearly all actives have a fitted effect of over 55% in size
Procedure, shortened: (§2)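 Luminescence from the ATPlite ATP-monitoring reagent indicates viable cell number; lower signal means cytotoxicity. Cells received compound 16 h after seeding and were exposed for 48 h across five concentrations.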

[8] = test system: CAOV3; test: as above; conditions: Gynecologic cancer cell panel viability, ATPlite luminescence, 48 h; series mostly up to 57.5 µM
Procedure, shortened: as §2

[9] = test system: CASKI; test: as above; conditions: Gynecologic cancer cell panel viability, ATPlite luminescence, 48 h; series mostly up to 57.5 µM
Procedure, shortened: as §2

[10] = test system: Es-2; test: as above; conditions: Gynecologic cancer cell panel viability, ATPlite luminescence, 48 h; series mostly up to 57.5 µM
Procedure, shortened: as §2

[11] = test system: HeLa; test: as above; conditions: Gynecologic cancer cell panel viability, ATPlite luminescence, 48 h; series mostly up to 57.5 µM
Procedure, shortened: as §2

[12] = test system: Hek293T; test: as above; conditions: Gynecologic cancer cell panel viability, ATPlite luminescence, 48 h, control line for the selectivity index; series mostly up to 57.5 µM
Procedure, shortened: as §2

[13] = test system: JEG-3; test: as above; conditions: Gynecologic cancer cell panel viability, ATPlite luminescence, 48 h; series mostly up to 57.5 µM
Procedure, shortened: as §2

[14] = test system: OV90; test: as above; conditions: Gynecologic cancer cell panel viability, ATPlite luminescence, 48 h; series mostly up to 57.5 µM
Procedure, shortened: as §2

[15] = test system: PA-1; test: as above; conditions: Gynecologic cancer cell panel viability, ATPlite luminescence, 48 h; series mostly up to 57.5 µM
Procedure, shortened: as §2

COC(=O)C1=COC(OC2OC(CO)C(O)C(O)C2O)C2C(C)CC(=O)C12O (centres undefined)
inactive: outcome [1] | max response [2] 2.83% | max response [3] -24.6% | outcome [4] | outcome [5] | outcome [6] inactive [at 17.4 µM] | Potency [7] | Potency [8] | outcome [9] | Potency [10] | Potency [11] | Potency [12] | Potency [13] | Potency [14]

CC(C)CC[C@@H](O)[C@](C)(O)[C@H]1CC[C@@]2(O)C3=CC(=O)[C@@H]4C[C@@H](O)[C@@H](O)C[C@]4(C)[C@H]3CC[C@]12C
inactive: max response [1] -1.43% | max response [2] 3.83% | max response [3] 4.07% | outcome [4] | outcome [5] | outcome [6] | Potency [7] | Potency [8] | outcome [9] | Potency [10] | Potency [11] | Potency [12] | Potency [13] | Potency [14] | Potency [15]

CC(=O)OCC1OC(O[C@H]2CC[C@]34C[C@]35CC(O)[C@]3(C)[C@@H]([C@H](C)CC/C=C(\C)C(=O)O)C(O)C[C@@]3(C)C5CC[C@H]4C2(C)C)C(O)C(O)C1OC1OCC(O)C(O)C1O (some centres undefined)
inactive: max response [1] -0.106% | max response [2] -3.14% | max response [3] 2.3% | max response [4] 7.5% | outcome [5] | outcome [6] inactive [at 9.27 µM] | activity change, negative = cytotoxicity [7] -4.66% [at 11.6 µM] | activity change, negative = cytotoxicity [8] -5.98% [at 11.6 µM] | activity change, negative = cytotoxicity [9] -12.9% [at 11.6 µM] | activity change, negative = cytotoxicity [10] -0.425% [at 11.6 µM] | activity change, negative = cytotoxicity [11] 6.1% [at 11.6 µM] | activity change, negative = cytotoxicity [12] -4.45% [at 11.6 µM] | activity change, negative = cytotoxicity [13] -9.54% [at 11.6 µM] | activity change, negative = cytotoxicity [14] -7.9% [at 11.6 µM] | activity change, negative = cytotoxicity [15] -0.531% [at 11.6 µM]

C[C@@H]1C[C@@H](O)[C@@]23CO[C@]2(CO)CCC[C@@H]3[C@@]12C[C@@H](c1ccoc1)OC2=O
inactive: max response [1] -8.12% | max response [2] 2.85% | max response [3] -3.9% | max response [4] 7.05% | outcome [5] | outcome [6] | Potency [7] | Potency [8] | outcome [9] | Potency [10] | Potency [11] | Potency [12] | Potency [13] | Potency [14] | Potency [15]

O=C(OC[C@H]1O[C@@H](Oc2ccccc2COC(=O)C2(O)C=CCCC2O)[C@H](O)[C@@H](O)[C@@H]1O)c1ccccc1 (some centres undefined)
inactive: outcome [1] | max response [2] -3.05% | max response [3] 3.77% | max response [4] 1.49% | outcome [5] | outcome [6] inactive [at 17.4 µM] | Potency [7] | Potency [8] | outcome [9] | Potency [10] | Potency [11] | Potency [12] | Potency [13] | Potency [14] | Potency [15]

CO[C@@H]1[C@]2(O)C(=O)N3/C=C\C(C)(C)c4[nH]c5ccccc5c4/C=C\3C(=O)N2[C@]23[C@H](CO)C(C)(C)N2c2ccccc2[C@]13O
inactive: max response [1] 1.93% | max response [2] 0.736% | max response [3] -14.4% | max response [4] 7.79% | outcome [5] | outcome [6] inactive [at 17.4 µM] | Potency [7] | Potency [8] | outcome [9] | Potency [10] | Potency [11] | Potency [12] | Potency [13] | Potency [14] | Potency [15]

CC(=O)O[C@@H]1C(=O)C(C)=C(CCC(C)CC(=O)O)[C@@]2(C)CCCC(C)(C)C12 (some centres undefined)
inactive: outcome [1] | max response [2] 0.534% | max response [3] -6.8% | max response [4] -5.14% | outcome [5] | outcome [6] | Potency [7] | Potency [8] | outcome [9] | Potency [10] | Potency [11] | Potency [12] | Potency [13] | Potency [14] | Potency [15]

Cn1cc(Nc2cnccc2C(=O)O)c2cccnc21
inactive: max response [1] 1.11% | max response [2] -5.52% | max response [3] 4.86% | outcome [4] | outcome [5] | outcome [6] | Potency [7] | Potency [8] | outcome [9] | Potency [10] | Potency [11] | Potency [12] | Potency [13] | Potency [14] | Potency [15]

CC1=C2C(=O)C=C(CO)C2[C@H]2OC(=O)[C@H](C)[C@@H]2[C@@H](OC(=O)Cc2ccc(O)cc2)C1 (some centres undefined)
inactive: outcome [1] | max response [2] -2.2% | max response [3] 3.29% | outcome [4] | outcome [5] | outcome [6] inactive [at 17.4 µM] | Potency [7] | Potency [8] | outcome [9] | Potency [10] | Potency [11] | Potency [12] | Potency [13] | Potency [14] | Potency [15]

C=C[C@H]1[C@H](O[C@@H]2O[C@H](CO)[C@@H](O)[C@H](O)[C@H]2O)OC=C(C(=O)OC)[C@H]1CC=O
inactive: max response [1] 3.16% | max response [2] -0.876% | max response [3] 4.35% | outcome [4] | outcome [5] | outcome [6] | Potency [7] | Potency [8] | outcome [9] | Potency [10] | Potency [11] | Potency [12] | Potency [13] | Potency [14] | Potency [15]

Cc1ccc2[nH]c(=O)c(C3=NN(C(=O)CCC(=O)O)C(c4ccc(Br)cc4)C3)c(-c3ccccc3)c2c1 (centres undefined)
inactive: max response [1] 0.735% | max response [2] 1.24% | max response [3] -0.37% | max response [4] 4.72% | outcome [5] | outcome [6] | Potency [7] | Potency [8] | outcome [9] | Potency [10] | Potency [11] | Potency [12] | Potency [13] | Potency [14] | Potency [15]

C=C1CC[C@@]2(OC1)O[C@H]1CC3C4CC=C5C[C@@H](O[C@@H]6O[C@@H](C)[C@H](O)[C@@H](O)[C@H]6O)C[C@@H](O[C@@H]6O[C@H](C)[C@H](O)[C@H](O)[C@H]6O[C@@H]6O[C@@H](C)[C@H](O)[C@@H](O)[C@H]6O)[C@]5(C)C4CC[C@]3(C)[C@H]1[C@@H]2C (some centres undefined)
inactive: outcome [1] | max response [2] 1.18% | max response [3] -14.8% | max response [4] 5.01% | outcome [5] | outcome [6] inactive [at 9.27 µM] | activity change, negative = cytotoxicity [7] 1.56% [at 11.6 µM] | activity change, negative = cytotoxicity [8] 10.5% [at 11.6 µM] | activity change, negative = cytotoxicity [9] -15.2% [at 11.6 µM] | activity change, negative = cytotoxicity [10] 20.8% [at 11.6 µM] | activity change, negative = cytotoxicity [11] 18.7% [at 11.6 µM] | activity change, negative = cytotoxicity [12] 5.62% [at 11.6 µM] | activity change, negative = cytotoxicity [13] -4.67% [at 11.6 µM] | activity change, negative = cytotoxicity [14] -12.6% [at 11.6 µM] | activity change, negative = cytotoxicity [15] -0.609% [at 11.6 µM]
